# From PubChem BioAssay (NCI)
# Compounds without any hit were thinned out: in the full panel of roughly 79,000, 15% have a hit. Values without a mark were called inactive. The source made the active and inactive calls. No stated cut-off is given here; in the data, active means growth inhibition above about 70%; inactive means the rest.
# Tests used:
# [1] = NCI Yeast Anticancer Drug Screen. Data for the rad52 strain (AID 147);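 further: 0% = growth of vehicle-treated control cultures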; settings: S. cerevisiae rad52 mutant growth inhibition, active compounds read high
# Outline: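 Compounds are applied to a genetically defined yeast strain lacking normal DNA damage repair, and inhibition of growth is expressed relative to cultures given vehicle only.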
# [2] = NCI Yeast Anticancer Drug Screen. Data for the wt1 strain (AID 149);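 further: 0% = growth of vehicle-treated wt1 cultures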; settings: S. cerevisiae wt1 strain (SPY 50644) growth inhibition, active compounds read high
# Outline: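 Using yeast strain wt1, compound-induced growth inhibition was determined against vehicle-treated cultures.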
# [3] = NCI Yeast Anticancer Drug Screen. Data for the rad50EPP+ strain (AID 151);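 further: 0% = growth of vehicle-treated control cultures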; settings: S. cerevisiae rad50 mutant strain, active compounds read high
# Outline: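 Compounds were applied to the rad50EPP+ yeast strain, which bears a defined DNA repair alteration, and growth inhibition was determined relative to vehicle-treated cultures.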
# [4] = NCI Yeast Anticancer Drug Screen. Data for the rad50 strain (AID 155);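 further: 0% = growth of vehicle-only cultures of the same strain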; settings: S. cerevisiae rad50 strain growth inhibition, active compounds read high
# Outline: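 Relative growth inhibition (compound vs vehicle) was measured in yeast with a defined repair-gene alteration.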
# [5] = NCI Yeast Anticancer Drug Screen. Data for the mec2-1 strain (AID 157); settings: S. cerevisiae mec2-1 strain, active compounds read high
# Outline: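 Strain: mec2-1 (DNA repair/cell cycle alteration). Compound exposure, then growth measured; inhibition expressed relative to vehicle.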
# [6] = NCI Yeast Anticancer Drug Screen. Data for the rad14 strain (AID 159);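 further: 0% = growth of vehicle-treated control cultures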; settings: S. cerevisiae rad14 strain growth inhibition, active compounds read high
# Outline: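 Screen for anticancer potential: a yeast strain altered in DNA damage repair is grown with compound, and reduced growth is quantified against vehicle controls.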
# [7] = NCI Yeast Anticancer Drug Screen. Data for the sgs1 mgt1 strain (AID 161);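 further: 0% = growth of cultures given vehicle only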; settings: S. cerevisiae sgs1 mgt1 strain, active compounds read high
# Outline: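 Genetically altered yeast, compound exposure, growth inhibition relative to vehicle.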
# [8] = NCI Yeast Anticancer Drug Screen. Data for the CLN2oe strain (AID 163);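 further: 0% = growth of vehicle-only control cultures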; settings: S. cerevisiae CLN2oe strain, active compounds read high
# Outline: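 Growth of a genetically modified yeast strain is measured after compound exposure and compared with cultures given vehicle alone.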
# [9] = NCI Yeast Anticancer Drug Screen. Data for the cln2 rad14 strain (AID 165);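 further: 0% = growth equal to vehicle treated cultures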; settings: S. cerevisiae cln2 rad14 strain, active compounds read high
# Outline: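 Compounds are applied to the cln2 rad14 yeast strain, and growth is then compared with that of vehicle-treated cultures to give inhibition.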
# [10] = NCI Yeast Anticancer Drug Screen. Data for the bub3 strain (AID 167); settings: S. cerevisiae bub3 mutant strain, active compounds read high
# Outline: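 Screening used yeast with an engineered genetic alteration affecting cell cycle control. Compound-exposed cultures were compared with vehicle cultures, and reduced growth was taken as inhibition.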
# [11] = NCI Yeast Anticancer Drug Screen. Data for the mlh1 strain (AID 171);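 further: 0% = growth of vehicle-treated control cultures of the same strain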; settings: S. cerevisiae mlh1 strain growth inhibition, active compounds read high
# Outline: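 Growth of the mutant yeast strain after compound exposure, expressed as inhibition relative to vehicle-only controls.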
# [12] = NCI Yeast Anticancer Drug Screen. Data for the sgs1 strain (AID 173);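 further: 0% = growth of vehicle-only control cultures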; settings: S. cerevisiae sgs1 mutant, active compounds read high
# Outline: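 Growth of a yeast strain bearing a defined genetic alteration is measured after compound treatment. Inhibition is expressed relative to vehicle-only controls.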
# [13] = NCI Yeast Anticancer Drug Screen. Data for the mlh1 rad18 strain (AID 175); settings: S. cerevisiae mlh1 rad18 strain growth inhibition, active compounds read high
# Outline: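 Read-out is yeast growth inhibition, calculated against vehicle-only controls. The compound was applied to a strain engineered with DNA damage repair alterations.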
# [14] = NCI Yeast Anticancer Drug Screen. Data for the rad18 strain (AID 177); settings: S. cerevisiae rad18 mutant growth inhibition, active compounds read high
# Outline: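 Growth of the mutant yeast strain after compound exposure, normalised to vehicle-only cultures.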
# [15] = at 5.0 µM (retest, dose inferred, filed as 0.5)
# [16] = at 50.0 µM (retest, dose inferred, filed as 5.0)
compound,measurement,setting,value
Oc1ccc(C=Nc2ccccc2O)cc1,growth inhibition,[1]; at 1.2 µM,34%
same,growth inhibition,[1]; at 3.7 µM,52%
same,growth inhibition,[1]; at 11.0 µM,56%
same,growth inhibition,[1]; at 33.0 µM,75% (active)
same,growth inhibition,[1]; at 100.0 µM,88% (active)
same,growth inhibition,[2]; at 1.2 µM,28%
same,growth inhibition,[2]; at 3.7 µM,28%
same,growth inhibition,[2]; at 11.0 µM,25%
same,growth inhibition,[2]; at 33.0 µM,27%
same,growth inhibition,[2]; at 100.0 µM,39%
same,growth inhibition,[3]; at 1.2 µM,35%
same,growth inhibition,[3]; at 3.7 µM,68%
same,growth inhibition,[3]; at 11.0 µM,90% (active)
same,growth inhibition,[3]; at 33.0 µM,90% (active)
same,growth inhibition,[3]; at 100.0 µM,94% (active)
same,growth inhibition,[4]; at 1.2 µM,68%
same,growth inhibition,[4]; at 3.7 µM,85% (active)
same,growth inhibition,[4]; [15],13%
same,growth inhibition,[4]; at 11.0 µM,81% (active)
same,growth inhibition,[4]; at 33.0 µM,84% (active)
same,growth inhibition,[4]; [16],80% (active)
same,growth inhibition,[4]; at 50.0 µM,78.8% (active)
same,growth inhibition,[4]; at 100.0 µM,90% (active)
same,growth inhibition,[5]; at 1.2 µM,23%
same,growth inhibition,[5]; at 3.7 µM,29%
same,growth inhibition,[5]; [15],26%
same,growth inhibition,[5]; at 11.0 µM,33%
same,growth inhibition,[5]; at 33.0 µM,44%
same,growth inhibition,[5]; [16],14%
same,growth inhibition,[5]; at 50.0 µM,23%
same,growth inhibition,[5]; at 100.0 µM,65%
same,growth inhibition,[6]; at 1.2 µM,17%
same,growth inhibition,[6]; at 3.7 µM,16%
same,growth inhibition,[6]; at 11.0 µM,20%
same,growth inhibition,[6]; at 33.0 µM,25%
same,growth inhibition,[6]; at 100.0 µM,38%
same,growth inhibition,[7]; [15],15%
same,growth inhibition,[7]; [16],42%
same,growth inhibition,[7]; at 50.0 µM,28.8%
same,growth inhibition,[8]; at 1.2 µM,47%
same,growth inhibition,[8]; at 3.7 µM,58%
same,growth inhibition,[8]; at 11.0 µM,60%
same,growth inhibition,[8]; at 33.0 µM,56%
same,growth inhibition,[8]; at 100.0 µM,64%
same,growth inhibition,[9]; [15],11%
same,growth inhibition,[9]; [16],31%
same,growth inhibition,[9]; at 50.0 µM,1.55%
same,growth inhibition,[10]; at 1.2 µM,75% (active)
same,growth inhibition,[10]; at 3.7 µM,82% (active)
same,growth inhibition,[10]; [15],55%
same,growth inhibition,[10]; at 11.0 µM,81% (active)
same,growth inhibition,[10]; at 33.0 µM,83% (active)
same,growth inhibition,[10]; [16],86% (active)
same,growth inhibition,[10]; at 50.0 µM,80.3% (active)
same,growth inhibition,[10]; at 100.0 µM,92% (active)
same,growth inhibition,[11]; at 1.2 µM,32%
same,growth inhibition,[11]; at 3.7 µM,45%
same,growth inhibition,[11]; at 11.0 µM,36%
same,growth inhibition,[11]; at 33.0 µM,45%
same,growth inhibition,[11]; at 100.0 µM,73% (active)
same,growth inhibition,[12]; at 1.2 µM,32%
same,growth inhibition,[12]; at 3.7 µM,36%
same,growth inhibition,[12]; at 11.0 µM,37%
same,growth inhibition,[12]; at 33.0 µM,51%
same,growth inhibition,[12]; at 100.0 µM,67%
same,growth inhibition,[13]; [15],48%
same,growth inhibition,[13]; [16],86% (active)
same,growth inhibition,[13]; at 50.0 µM,70% (active)
same,growth inhibition,[14]; at 1.2 µM,61%
same,growth inhibition,[14]; at 3.7 µM,78% (active)
same,growth inhibition,[14]; at 11.0 µM,76% (active)
same,growth inhibition,[14]; at 33.0 µM,75% (active)
same,growth inhibition,[14]; at 100.0 µM,85% (active)
COc1cc(/C=C/c2sc3ccccc3[n+]2C)ccc1N(C)C,growth inhibition,[1]; at 1.2 µM,1%
same,growth inhibition,[1]; at 3.7 µM,-2%
same,growth inhibition,[1]; at 11.0 µM,0%
same,growth inhibition,[1]; at 33.0 µM,67%
same,growth inhibition,[1]; at 100.0 µM,93% (active)
same,growth inhibition,[2]; at 1.2 µM,0%
same,growth inhibition,[2]; at 3.7 µM,-1%
same,growth inhibition,[2]; at 11.0 µM,-1%
same,growth inhibition,[2]; at 33.0 µM,30%
same,growth inhibition,[2]; at 100.0 µM,97% (active)
same,growth inhibition,[3]; at 1.2 µM,-1%
same,growth inhibition,[3]; at 3.7 µM,4%
same,growth inhibition,[3]; at 11.0 µM,11%
same,growth inhibition,[3]; at 33.0 µM,31%
same,growth inhibition,[3]; at 100.0 µM,87% (active)
same,growth inhibition,[4]; at 1.2 µM,-4%
same,growth inhibition,[4]; at 3.7 µM,6%
same,growth inhibition,[4]; [15],3%
same,growth inhibition,[4]; at 11.0 µM,-18%
same,growth inhibition,[4]; at 33.0 µM,65%
same,growth inhibition,[4]; [16],4%
same,growth inhibition,[4]; at 50.0 µM,67.8%
same,growth inhibition,[4]; at 100.0 µM,96% (active)
same,growth inhibition,[5]; at 1.2 µM,0%
same,growth inhibition,[5]; at 3.7 µM,0%
same,growth inhibition,[5]; [15],3%
same,growth inhibition,[5]; at 11.0 µM,2%
same,growth inhibition,[5]; at 33.0 µM,69%
same,growth inhibition,[5]; [16],0%
same,growth inhibition,[5]; at 50.0 µM,61.1%
same,growth inhibition,[5]; at 100.0 µM,98% (active)
same,growth inhibition,[6]; at 1.2 µM,-4%
same,growth inhibition,[6]; at 3.7 µM,-7%
same,growth inhibition,[6]; at 11.0 µM,-2%
same,growth inhibition,[6]; at 33.0 µM,88% (active)
same,growth inhibition,[6]; at 100.0 µM,99% (active)
same,growth inhibition,[7]; [15],2%
same,growth inhibition,[7]; [16],7%
same,growth inhibition,[7]; at 50.0 µM,93.5% (active)
same,growth inhibition,[9]; [15],-2%
same,growth inhibition,[9]; [16],-1%
same,growth inhibition,[9]; at 50.0 µM,33.6%
same,growth inhibition,[10]; at 1.2 µM,-2%
same,growth inhibition,[10]; at 3.7 µM,1%
same,growth inhibition,[10]; [15],3%
same,growth inhibition,[10]; at 11.0 µM,-2%
same,growth inhibition,[10]; at 33.0 µM,68%
same,growth inhibition,[10]; [16],85% (active)
same,growth inhibition,[10]; at 50.0 µM,64.5%
same,growth inhibition,[10]; at 100.0 µM,97% (active)
same,growth inhibition,[11]; at 1.2 µM,0%
same,growth inhibition,[11]; at 3.7 µM,-4%
same,growth inhibition,[11]; at 11.0 µM,-3%
same,growth inhibition,[11]; at 33.0 µM,71% (active)
same,growth inhibition,[11]; at 100.0 µM,98% (active)
same,growth inhibition,[12]; at 1.2 µM,0%
same,growth inhibition,[12]; at 3.7 µM,0%
same,growth inhibition,[12]; at 11.0 µM,-1%
same,growth inhibition,[12]; at 33.0 µM,82% (active)
same,growth inhibition,[12]; at 100.0 µM,97% (active)
same,growth inhibition,[13]; [15],-11%
same,growth inhibition,[13]; [16],-6%
same,growth inhibition,[13]; at 50.0 µM,92.5% (active)
same,growth inhibition,[14]; at 1.2 µM,2%
same,growth inhibition,[14]; at 3.7 µM,5%
same,growth inhibition,[14]; at 11.0 µM,2%
same,growth inhibition,[14]; at 33.0 µM,73% (active)
same,growth inhibition,[14]; at 100.0 µM,96% (active)
